Here are results for 9 compounds from PubChem BioAssay (Tox21).

The source made the active and inactive calls. Unless noted, calls follow the shape of the dose curve; as a rule, active = well fitted curve in the direction sought with a large enough effect in the repeat runs; inconclusive = weak or mixed curves; inactive = no such curve, though single readings can be large; an effect the other way counts as inactive or inconclusive.

A short description of test [1]: qHTS assay to identify small molecule antagonists of the thyroid receptor (TR) signaling pathway - cell viability counter screen (AID 743064). Also: nearly all actives have a fitted effect of over 50% in size. Also: potency is read from the fitted curve at half-maximal effect. The method, boiled down: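 Plate GH3.TRE-Luc cells; incubate 4 h at 37 °C; add compound, then T3 to 1 nM final; incubate 23.5 h; add CellTiter-Fluor; incubate 30 min at 37 °C, 5% CO2; read fluorescence.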
In general terms: qHTS replaces the single test concentration by a dilution series.

Test [2] in a line: qHTS assay to identify small molecule antagonists of the thyroid receptor (TR) signaling pathway (AID 743065). Also: nearly all actives have a fitted effect of over 55% in size. Also: potency is read from the fitted curve at half-maximal effect. The method, boiled down:
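GH3.TRE-Luc rat pituitary cells (two TREs driving luciferase) were dosed with compound, then stimulated with 1 nM T3 (final) for 23.5 h at 37 C. ONE-Glo luminescence was the read-out, with CellTiter-Fluor fluorescence as the cytotoxicity counter-screen.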

Test [3] concerns thyroid hormone receptor (rat, GH3 cells). Description: qHTS assay to identify small molecule agonists of the thyroid receptor (TR) signaling pathway (AID 743066; calls by dose curve; also: potency is read from the fitted curve at half-maximal effect).
A short description of test [4]: qHTS assay to identify small molecule antagonists of the estrogen receptor alpha (ER-alpha) signaling pathway - cell viability counter screen (AID 743074; calls by dose curve; also: nearly all actives have a fitted effect of over 45% in size).
A short description of test [5]: qHTS assay to identify small molecule antagonists of the estrogen receptor alpha (ER-alpha) signaling pathway using the BG1 cell line (AID 743080; calls by dose curve;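 also: BG1 cells stimulated with 17beta-estradiol alongside compound; nearly all actives have a fitted effect of over 25% in size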; also: potency is read from the fitted curve at half-maximal effect). The method, boiled down: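 Quantitative HTS on the Tox21 10K library: BG1 cells with endogenous ER-alpha and ERE-luciferase reporter, 17beta-estradiol stimulation, 21.5 h compound exposure, luminescence endpoint with parallel fluorescence cytotoxicity counter-read.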

A further test concerns the target Aromatase (Homo sapiens) (UniProt P11511). The test is described as follows: qHTS assay to identify aromatase inhibitors (AID 743083). Also: series mostly up to about 70 µM; nearly all actives have a fitted effect of over 55% in size.
The nature of test [6]: qHTS assay to identify aromatase inhibitors - cell viability counter screen (AID 743084).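 Also: cells stimulated with testosterone during compound exposure; nearly all actives have a fitted effect of over 55% in size.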 Also: potency is read from the fitted curve at half-maximal effect.
In test [7] the target is Aryl hydrocarbon receptor (Homo sapiens) (UniProt P35869). The test is described as follows: qHTS assay to identify small molecule that activate the aryl hydrocarbon receptor (AhR) signaling pathway (AID 743085).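 Also: HG2L7.5c1 human HepG2 liver cells with stably integrated DRE-driven firefly reporter; series mostly up to about 70 µM; nearly all actives have a fitted effect of over 15% in size.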 A digest of the protocol: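 Steps: seed HepG2-AhR-luc cells; allow 5 h at 37C; pin-transfer test compound or vehicle; incubate 24 h at 37C; add viability dye (30 min, 37C) and read fluorescence; add luciferase substrate (30 min, RT) and read luminescence.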
Aryl hydrocarbon receptor (Homo sapiens), sequence (P35869 whole entry, looked up): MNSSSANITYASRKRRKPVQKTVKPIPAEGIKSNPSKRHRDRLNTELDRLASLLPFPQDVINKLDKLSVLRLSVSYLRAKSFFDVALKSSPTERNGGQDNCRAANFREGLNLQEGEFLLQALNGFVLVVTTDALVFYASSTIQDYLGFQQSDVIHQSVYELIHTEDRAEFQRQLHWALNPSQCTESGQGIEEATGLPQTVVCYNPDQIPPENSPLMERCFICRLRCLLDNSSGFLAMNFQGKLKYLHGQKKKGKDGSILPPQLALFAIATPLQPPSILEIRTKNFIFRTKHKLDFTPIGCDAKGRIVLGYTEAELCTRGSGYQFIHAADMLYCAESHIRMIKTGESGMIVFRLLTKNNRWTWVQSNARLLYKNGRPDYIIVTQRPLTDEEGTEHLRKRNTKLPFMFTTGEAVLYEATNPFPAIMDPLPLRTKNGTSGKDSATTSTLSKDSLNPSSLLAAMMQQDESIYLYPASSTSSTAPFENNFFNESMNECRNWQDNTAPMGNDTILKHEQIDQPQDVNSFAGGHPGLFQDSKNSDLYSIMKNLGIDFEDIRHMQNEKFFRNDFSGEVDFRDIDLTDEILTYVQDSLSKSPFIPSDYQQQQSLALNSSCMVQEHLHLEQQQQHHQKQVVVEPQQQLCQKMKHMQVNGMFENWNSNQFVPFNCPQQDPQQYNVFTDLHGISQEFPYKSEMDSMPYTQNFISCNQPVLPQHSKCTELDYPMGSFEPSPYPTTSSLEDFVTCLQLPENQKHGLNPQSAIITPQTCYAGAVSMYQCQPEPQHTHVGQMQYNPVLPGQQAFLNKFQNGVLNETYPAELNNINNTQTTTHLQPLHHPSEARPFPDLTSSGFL

In test [8] the target is Peroxisome proliferator-activated receptor gamma (Homo sapiens) (UniProt P37231). Description: qHTS assay to identify small molecule antagonists of the peroxisome proliferator-activated receptor gamma (PPARg) signaling pathway (AID 743191; calls by dose curve; also: series mostly up to about 63 µM; nearly all actives have a fitted effect of over 30% in size). A digest of the protocol:
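GeneBLAzer PPARg UAS-bla HEK293H cells, 5 h post-plating, exposed to compounds 17 h at 37C. LiveBLAzer B/G FRET substrate added for 1 h at room temperature; beta-lactamase reporter read by fluorescence intensity.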

Test [9] can be described thus: qHTS assay to identify small molecule antagonists of the peroxisome proliferator-activated receptor gamma (PPARg) signaling pathway - cell viability counter screen (AID 743194). Also: nearly all actives have a fitted effect of over 55% in size. The method, boiled down: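 Cytotoxicity counter screen in PPARg-bla HEK293H cells, same wells as reporter assay. Compounds plus 50 nM rosiglitazone (final) for 17 h at 37 C, then viability read by CellTiter-Glo luminescence.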

The nature of test [10]: qHTS assay for small molecule agonists of the antioxidant response element (ARE) signaling pathway - cell viability counter screen (AID 743203; calls by dose curve; also: nearly all actives have a fitted effect of over 55% in size). A digest of the protocol:
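Viability counter screen: CellTiter-Glo luminescence, read after 30 min at room temperature, in ARE-bla HepG2 wells. Compound exposure lasted 16 h at 37C/5% CO2, following a 5 h pre-incubation of the cells after plating.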

Test [11] can be described thus: qHTS assay for small molecule activators of the heat shock response signaling pathway - cell viability counter screen (AID 743209). Also: nearly all actives have a fitted effect of over 50% in size. The method, boiled down: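 Cytotoxicity counter screen run in the same wells as the heat-shock bla reporter assay: HeLa HSE-bla cells, 5 h compound exposure at 37 C, viability read by CellTiter-Glo luminescence.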
Test [12] addresses Estrogen receptor (Homo sapiens) (UniProt P03372). The test is described as follows: qHTS assay to identify small molecule antagonists of the estrogen receptor alpha (ER-alpha) signaling pathway (AID 743069; active = well fitted curve in the direction sought with a large enough effect in the signal ratio in the repeat runs, not every such curve was filed as active; inconclusive = weak or mixed curves, or effect the other way; inactive = no such curve, though single readings can be large or run the other way; the % refers to the signal ratio; also: potency is read from the fitted curve at half-maximal effect). The method, boiled down: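 In this cell-based reporter format, GripTite HEK293 cells harbouring ER-alpha-UAS-bla were grown overnight with 2% charcoal-stripped FBS, dosed with DMSO-dissolved compounds, then challenged with 17beta-estradiol. After 18 hr at 37C, beta-lactamase activity was detected by FRET fluorescence.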

The target is the same in test [13]. The test is described as follows: qHTS assay to identify small molecule agonists of the estrogen receptor alpha (ER-alpha) signaling pathway (AID 743075; calls by dose curve; also: potency is read from the fitted curve at half-maximal effect).
Test [14] deals with Peroxisome proliferator-activated receptor gamma (Homo sapiens) (UniProt P37231). The test is described as follows: qHTS assay to identify small molecule agonists of the peroxisome proliferator-activated receptor gamma (PPARg) signaling pathway (AID 743094; active = well fitted activation curve with a large enough effect in the signal ratio in the repeat runs, not every such curve was filed as active; inconclusive = weak or mixed curves, or effect the other way; inactive = no such curve, though single readings can be large or run the other way; the % refers to the signal ratio). A digest of the protocol: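 Agonist activity was taken from a beta-lactamase reporter (FRET substrate, 1 h at room temperature) in HEK293H cells carrying a PPARg UAS-bla construct. Compounds in DMSO were incubated 17 h at 37C after a 5 h cell pre-incubation.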
Peroxisome proliferator-activated receptor gamma (Homo sapiens), sequence (P37231 whole entry, looked up): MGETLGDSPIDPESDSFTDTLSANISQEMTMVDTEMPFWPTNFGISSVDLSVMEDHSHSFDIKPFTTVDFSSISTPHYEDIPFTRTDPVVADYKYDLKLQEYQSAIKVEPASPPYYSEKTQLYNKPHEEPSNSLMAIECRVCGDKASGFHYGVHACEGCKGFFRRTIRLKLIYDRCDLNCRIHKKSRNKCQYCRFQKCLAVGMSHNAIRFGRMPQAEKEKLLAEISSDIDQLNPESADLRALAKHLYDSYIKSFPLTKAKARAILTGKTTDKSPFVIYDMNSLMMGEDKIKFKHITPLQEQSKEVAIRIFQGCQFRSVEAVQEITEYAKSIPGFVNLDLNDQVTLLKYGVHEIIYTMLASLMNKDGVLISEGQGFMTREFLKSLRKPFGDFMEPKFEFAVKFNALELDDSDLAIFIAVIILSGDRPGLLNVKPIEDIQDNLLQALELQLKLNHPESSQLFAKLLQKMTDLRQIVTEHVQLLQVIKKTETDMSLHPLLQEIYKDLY

Test [15] is described as follows: qHTS assay for small molecule activators of the heat shock response signaling pathway (AID 743210; active = well fitted activation curve with a large enough effect in the signal ratio in the repeat runs, with a control signal flat, not every such curve was filed as active; inconclusive = weak or mixed curves; the % refers to the signal ratio;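 also: HeLa cells with beta-lactamase reporter driven by heat shock elements; series mostly up to about 63 µM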). A digest of the protocol: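 Following overnight attachment, HSE-bla HeLa cells received test compounds for 5 h at 37 C; beta-lactamase activity was then detected via FRET substrate fluorescence.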
The target of test [16] is Estrogen receptor (Homo sapiens) (UniProt P03372). The test is described as follows: qHTS assay to identify small molecule agonists of the estrogen receptor alpha (ER-alpha) signaling pathway using the BG1 cell line (AID 743079). Also: nearly all actives have a fitted effect of over 20% in size. Also: potency is read from the fitted curve at half-maximal effect.
Estrogen receptor (Homo sapiens), sequence (P03372 whole entry, looked up): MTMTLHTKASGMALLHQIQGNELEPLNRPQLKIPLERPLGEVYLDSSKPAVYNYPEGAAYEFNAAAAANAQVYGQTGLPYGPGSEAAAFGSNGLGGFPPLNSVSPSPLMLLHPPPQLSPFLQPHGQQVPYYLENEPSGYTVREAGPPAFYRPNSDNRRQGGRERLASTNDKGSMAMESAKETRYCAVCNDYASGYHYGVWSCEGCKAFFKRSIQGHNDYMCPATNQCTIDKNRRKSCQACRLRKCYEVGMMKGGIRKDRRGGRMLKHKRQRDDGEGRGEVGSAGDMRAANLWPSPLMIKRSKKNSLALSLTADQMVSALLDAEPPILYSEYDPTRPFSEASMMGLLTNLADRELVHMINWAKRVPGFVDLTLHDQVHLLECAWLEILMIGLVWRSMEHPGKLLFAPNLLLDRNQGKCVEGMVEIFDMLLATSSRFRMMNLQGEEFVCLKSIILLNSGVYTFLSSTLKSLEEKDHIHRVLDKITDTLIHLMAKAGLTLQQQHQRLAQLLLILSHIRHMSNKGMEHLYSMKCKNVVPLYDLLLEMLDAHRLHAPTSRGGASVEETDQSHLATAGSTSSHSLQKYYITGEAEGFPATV
Test [17] can be described thus: qHTS assay to identify small molecule antagonists of the estrogen receptor alpha (ER-alpha) signaling pathway using the BG1 cell line - cell viability counter screen (AID 743081).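 Also: compound given together with 17beta-estradiol as the ER stimulus; series mostly up to about 70 µM; nearly all actives have a fitted effect of over 45% in size.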
The nature of test [18]: qHTS assay to identify small molecule that activate the aryl hydrocarbon receptor (AhR) signaling pathway - cell viability counter screen (AID 743086).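 Also: HepG2 liver cells carrying the AhR DRE luciferase reporter; series mostly up to about 70 µM; nearly all actives have a fitted effect of over 45% in size.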 A digest of the protocol:
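HepG2-AhR-luc (HG2L7.5c1) cells, 4000/well, treated 24 h at 37 C with compound; viability measured as CellTiter-Fluor fluorescence after 30 min in the same wells as the luciferase read.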

Test [19] is described as follows: qHTS assay for small molecule agonists of the antioxidant response element (ARE) signaling pathway (AID 743202; active = well fitted activation curve with a large enough effect in the signal ratio in the repeat runs, not every such curve was filed as active; inconclusive = weak or mixed curves, or effect the other way; inactive = no such curve, though single readings can be large or run the other way; the % refers to the signal ratio). A digest of the protocol: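 HepG2 ARE-bla cells; 16 h treatment at 37 C; FRET-based beta-lactamase fluorescence read after 2 h substrate incubation at room temperature.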

Aromatase (Homo sapiens), sequence (P11511 whole entry, looked up): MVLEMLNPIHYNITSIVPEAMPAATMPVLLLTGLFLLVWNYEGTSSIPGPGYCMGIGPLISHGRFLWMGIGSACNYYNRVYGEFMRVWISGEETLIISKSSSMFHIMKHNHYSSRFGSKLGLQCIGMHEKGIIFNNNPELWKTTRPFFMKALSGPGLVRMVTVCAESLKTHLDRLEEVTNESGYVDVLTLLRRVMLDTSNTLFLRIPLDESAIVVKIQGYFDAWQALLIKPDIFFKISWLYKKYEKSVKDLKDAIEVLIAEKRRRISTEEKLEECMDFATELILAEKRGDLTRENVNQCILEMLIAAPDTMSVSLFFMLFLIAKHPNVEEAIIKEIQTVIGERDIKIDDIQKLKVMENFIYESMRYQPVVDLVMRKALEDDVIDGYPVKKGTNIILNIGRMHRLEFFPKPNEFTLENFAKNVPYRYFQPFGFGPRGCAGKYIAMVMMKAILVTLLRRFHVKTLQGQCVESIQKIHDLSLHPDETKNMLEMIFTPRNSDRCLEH

On to `Oc1ccc(C(O)CNCCCCCCNCC(O)c2ccc(O)c(O)c2)cc1O` (stereo not drawn), for which the Potency is 15 µM (active) in [1], 29.8 µM (active) in [2] and 21.1 µM (active) in [6]. For the same compound, the Potency result (in test [3]; in test [5]; with Aromatase (Homo sapiens); in test [7]; in test [8]; in test [9]) was “inactive” each time. For the same compound, the Potency entry in test [10] and in [11] was “inactive” throughout. Moreover, the result in [4] was inactive.
Turning to `Cc1nc2ccccc2n1Cc1ccc(Cl)cc1`, the Potency entry (in test [1]; in [3]; in [12]; in test [13]; in the test with Aromatase (Homo sapiens); in [6]) was “inactive” each time. Moreover, the Potency result in test [7], in test [14], in [9] and in [11] was “inactive” throughout. The Potency is 6.68 µM (active) in test [2] and 2.37 µM (active) in test [5]. Also, the call in test [15] was inactive.
`CCN(CC)CCc1nc(-c2ccccc2)no1`: the Potency result in test [1], in test [2], in [3], in test [12], in [13] and in test [16] was “inactive” each time. In addition, the Potency entry (in [17]; in the test with Aromatase (Homo sapiens); in test [6]; in test [18]; in test [14]; in test [9]) was “inactive” each time. Moreover, the Potency entry in test [10] and in [11] was “inactive” in each case. Further, the compound was called inactive in test [4] and in [15].
For `O=C1c2cccc(O)c2C(=O)c2c(O)cc(CO)cc21`, the Potency result (in test [1]; in test [2]; in test [3]; in test [13]; in test [17]; in the test with Aromatase (Homo sapiens)) was “inactive” in each case. For the same compound, the Potency result in [6], in test [7], in test [18], in test [10] and in test [11] was “inactive” each time. In addition, the compound was classed as inactive in test [4] and in test [15].
For the compound `Cc1cc(NC(=O)C(=O)O)cc(C)c1Oc1ccc(O)c2c1CCC2`, the Potency result in test [1], in test [2], in test [12], in [13], in test [5] and in test [17] was “inactive” throughout. For the same compound, the Potency result (in the test with Aromatase (Homo sapiens); in test [18]; in test [19]; in test [10]; in test [11]) was “inactive” in each case. The Potency is 0.0017 µM (active) in test [3] and 38.6 µM (active) in test [16]. Besides, in [15], the outcome was inactive.
As for `CNS(=O)(=O)Cc1ccc2[nH]cc(CCN(C)C)c2c1`, the Potency result (in test [1]; in test [2]; in test [3]; in [17]; in the test with Aromatase (Homo sapiens); in [6]) was “inactive” throughout. Also, the Potency entry in test [7], in test [18], in test [14], in test [8], in [9] and in test [19] was “inactive” in each case. Also, the Potency result in test [10] and in test [11] was “inactive” in each case. Besides, the call in test [4] and in [15] was inactive.
As to `O=C(O)C(c1ccc(Cl)cc1)c1ccc(Cl)cc1`, the Potency entry in test [1], in test [2], in test [3], in [13], in test [5] and in test [17] was “inactive” throughout. The Potency entry in test [6], in [18], in test [9], in test [19], in [10] and in [11] was “inactive” throughout. The outcome in test [4] and in [15] was inactive.
For `CCCCCCc1ccc(N)cc1`, the Potency entry in [1], in [3], in test [13], in test [17], in [6] and in [7] was “inactive” in each case. Further, the Potency entry in [18], in test [9] and in [11] was “inactive” in each case. In addition, the Potency is 30.6 µM (active) in test [2], 15.5 µM [inconclusive] (active) in [12] and 21.7 µM (active) in test [16]. Also, the result in test [4] and in [15] was inactive.
As for `O=C(c1ccc(O)cc1)c1ccc(O)cc1`, the Potency entry (in [1]; in test [2]; in test [3]; in test [5]; in test [17]; with Aromatase (Homo sapiens)) was “inactive” in each case. Also, the Potency entry in test [6], in test [18], in [14], in [9], in test [19] and in test [11] was “inactive” each time. Besides, the compound was classed as inactive in [4] and in test [15]. Further, the figures for the Potency in test [13] and in test [16] were 17.4 µM [inconclusive] (active) and 2.73 µM (active), respectively.
